Reference: PubChem BioAssay
A number with no mark means an inactive call. Activity calls are given as the source filed them.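 Rule for the calls: active = normalized viability below 100% at a tested concentration; inactive = the rest.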 *1 amine or outer side, *2 acyl side, *3 side chain or, on linkers, in order; H or OH if unused. Where a SMILES comes first, the peptide text is derived from it. Bridges are numbered along the chain shown (N, C = ends). Roman numbers before positions name the chains, in order. [ ]: non-standard residue; d: D form. Hexamethylenediamine = C(CCCN[*:2])CCN[*:1]; Dip = N[C@H](C(=O)O)C(c1ccccc1)c1ccccc1; Chg = N[C@H](C(=O)O)C1CCCCC1; NMeA = CN[C@@H](C)C(=O)O

Experiment: drug combination growth inhibition, ovarian cancer – cell-based, oncology-focused library, rucaparib conditional, profiling panel (AID 1508598)
Settings: patient-derived ovarian cancer cells, CellTiter-Glo viability, 144 h, hits give low values
[1] = at 5 µM, OCI-P5x cells, with rucaparib 20 µM, 100% = cells with rucaparib alone
[2] = at 5 µM, OCI-P5x cells, without rucaparib
[3] = at 0.000305 µM, OCI-C5x cells, with rucaparib 10 µM, 100% = cells with rucaparib alone
[4] = at 0.000305 µM, OCI-C5x cells, without rucaparib
[5] = at 0.000305 µM, OCI-P5x cells, with rucaparib 20 µM, 100% = cells with rucaparib alone
[6] = at 0.000305 µM, OCI-P5x cells, without rucaparib
[7] = at 0.00122 µM, OCI-C5x cells, with rucaparib 10 µM, 100% = cells with rucaparib alone
[8] = at 0.00122 µM, OCI-C5x cells, without rucaparib
[9] = at 0.00122 µM, OCI-P5x cells, with rucaparib 20 µM, 100% = cells with rucaparib alone
[10] = at 0.00122 µM, OCI-P5x cells, without rucaparib
[11] = at 0.00488 µM, OCI-C5x cells, with rucaparib 10 µM, 100% = cells with rucaparib alone
[12] = at 0.00488 µM, OCI-C5x cells, without rucaparib
[13] = at 0.00488 µM, OCI-P5x cells, with rucaparib 20 µM, 100% = cells with rucaparib alone
[14] = at 0.00488 µM, OCI-P5x cells, without rucaparib
[15] = at 0.0195 µM, OCI-C5x cells, with rucaparib 10 µM, 100% = cells with rucaparib alone
[16] = at 0.0195 µM, OCI-C5x cells, without rucaparib
[17] = at 0.0195 µM, OCI-P5x cells, with rucaparib 20 µM, 100% = cells with rucaparib alone
[18] = at 0.0195 µM, OCI-P5x cells, without rucaparib
[19] = at 0.0781 µM, OCI-C5x cells, with rucaparib 10 µM, 100% = cells with rucaparib alone
[20] = at 0.0781 µM, OCI-C5x cells, without rucaparib
[21] = at 0.0781 µM, OCI-P5x cells, with rucaparib 20 µM, 100% = cells with rucaparib alone
[22] = at 0.0781 µM, OCI-P5x cells, without rucaparib
[23] = at 0.313 µM, OCI-C5x cells, with rucaparib 10 µM, 100% = cells with rucaparib alone
[24] = at 0.313 µM, OCI-C5x cells, without rucaparib
[25] = at 0.313 µM, OCI-P5x cells, with rucaparib 20 µM, 100% = cells with rucaparib alone
[26] = at 0.313 µM, OCI-P5x cells, without rucaparib
[27] = at 1.25 µM, OCI-C5x cells, with rucaparib 10 µM, 100% = cells with rucaparib alone
[28] = at 1.25 µM, OCI-C5x cells, without rucaparib
[29] = at 1.25 µM, OCI-P5x cells, with rucaparib 20 µM, 100% = cells with rucaparib alone
[30] = at 1.25 µM, OCI-P5x cells, without rucaparib
[31] = at 5 µM, OCI-C5x cells, with rucaparib 10 µM, 100% = cells with rucaparib alone
[32] = at 5 µM, OCI-C5x cells, without rucaparib

In the case of `CC(=O)[C@]1(O)Cc2c(O)c3c(c(O)c2[C@H](O[C@H]2C[C@H](N)[C@H](O)[C@H](C)O2)C1)C(=O)c1ccccc1C3=O`, the viability [1] is reported as 4.45% (active) and the viability [2] is reported as 3.64% (active).
In the case of `CC[C@]1(O)C[C@@H]2CN(CCc3c([nH]c4ccccc34)[C@@](C(=O)OC)(c3cc4c(cc3OC)N(C=O)[C@H]3[C@@](O)(C(=O)OC)[C@H](OC(C)=O)[C@]5(CC)C=CCN6CC[C@@]43[C@@H]65)C2)C1`, the viability [3] is reported as 113%, the viability [4] is reported as 110% and the viability [5] is reported as 91.7% (active). The viability [6] was 90.9% (active), the viability [7] was 106% and the viability [8] was 106%. The viability [9] was 73.6% (active), the viability [10] was 31.5% (active) and the viability [11] was 66.7% (active). The viability [12] was 41.5% (active), the viability [13] was 51% (active) and the viability [14] was 17.7% (active). For the same molecule, the viability [15] was 44.5% (active), the viability [16] was 29% (active) and the viability [17] was 57.9% (active). For the same molecule, the viability [18] was 14.5% (active), the viability [19] was 36.6% (active) and the viability [20] was 24% (active). For the same molecule, the viability [21] was 49.3% (active), the viability [22] was 12.1% (active) and the viability [23] was 34% (active). For the same molecule, the viability [24] was 23.4% (active), the viability [25] was 49.8% (active) and the viability [26] was 10.9% (active). For the same molecule, the viability [27] was 33.5% (active), the viability [28] was 23.5% (active) and the viability [29] was 44.2% (active). For the same molecule, the viability [30] was 12.2% (active), the viability [31] was 34.1% (active) and the viability [32] was 22.9% (active). For the same molecule, the viability [1] was 43% (active) and the viability [2] was 11.8% (active).
With `O=C(/C=C/c1ccc2ccccc2n1)c1ccncc1` the viability [3] was 108%, the viability [4] was 116% and the viability [5] was 96% (active). For the same molecule, the viability [6] was 84.9% (active), the viability [7] was 121% and the viability [8] was 120%. The viability [9] was 99.6% (active), the viability [10] was 91.2% (active) and the viability [11] was 119%. For the same molecule, the viability [12] was 119%, the viability [13] was 70.3% (active) and the viability [14] was 17.7% (active). The viability [15] was 122%, the viability [16] was 130% and the viability [17] was 56.8% (active). For the same molecule, the viability [18] was 13.9% (active), the viability [19] was 119% and the viability [20] was 116%. The viability [21] was 51.3% (active), the viability [22] was 15.5% (active) and the viability [23] was 120%. For the same molecule, the viability [24] was 112%, the viability [25] was 54.4% (active) and the viability [26] was 13.6% (active). For the same molecule, the viability [27] was 113%, the viability [28] was 124% and the viability [29] was 34.2% (active). For the same molecule, the viability [30] was 111%, the viability [31] was 3.77% (active) and the viability [32] was 128%. For the same molecule, the viability [1] was 16.9% (active) and the viability [2] was 109%.
For `C[C@]12CCC(=O)C=C1CC[C@@H]1[C@H]2[C@H](O)C[C@@]2(C)[C@H]1CC[C@@]2(O)C(=O)CO`, the viability [3] was 107%, the viability [4] was 119% and the viability [5] was 105%. It also gave a viability [6] of 115%, a viability [7] of 109% and a viability [8] of 116%. The viability [9] was 98.6% (active), the viability [10] was 109% and the viability [11] was 114%. It also gave a viability [12] of 121%, a viability [13] of 102% and a viability [14] of 117%. The viability [15] was 110%, the viability [16] was 128% and the viability [17] was 109%. It also gave a viability [18] of 112%, a viability [19] of 112% and a viability [20] of 132%. It also gave a viability [21] of 103%, a viability [22] of 115% and a viability [23] of 103%. For the same molecule, the viability [24] was 119%, the viability [25] was 104% and the viability [26] was 114%. It also gave a viability [27] of 111%, a viability [28] of 118% and a viability [29] of 103%. For the same molecule, the viability [30] was 114%, the viability [31] was 125% and the viability [32] was 120%. The viability [1] was 103% and the viability [2] was 99.3% (active).
`COc1cccc2c1C(=O)c1c(O)c3c(c(O)c1C2=O)C[C@@](O)(C(=O)CO)C[C@H]3O[C@H]1C[C@H](N)[C@@H](O)[C@H](C)O1` gave a viability [3] of 101%, a viability [4] of 108% and a viability [5] of 107%. For the same molecule, the viability [6] was 105%, the viability [7] was 94.3% (active) and the viability [8] was 106%. For the same molecule, the viability [9] was 103%, the viability [10] was 106% and the viability [11] was 90.6% (active). For the same molecule, the viability [12] was 95.4% (active), the viability [13] was 106% and the viability [14] was 97.5% (active). The viability [15] was 78.4% (active), the viability [16] was 75.5% (active) and the viability [17] was 92% (active). For the same molecule, the viability [18] was 54.5% (active), the viability [19] was 103% and the viability [20] was 83.9% (active). The viability [21] was 54% (active), the viability [22] was 30.8% (active) and the viability [23] was 37.5% (active). The viability [24] was 43.3% (active), the viability [25] was 45.3% (active) and the viability [26] was 15.5% (active). The viability [27] was 15.6% (active), the viability [28] was 31.1% (active) and the viability [29] was 11.7% (active). For the same molecule, the viability [30] was 10.8% (active), the viability [31] was 8.09% (active) and the viability [32] was 2.52% (active). For the same molecule, the viability [1] was 3.69% (active) and the viability [2] was 5.43% (active).
For `CN[C@@H](C)C(=O)N[C@H](C(=O)N1CCC[C@H]1C(=O)N[C@H](C(=O)NCCCCCCNC(=O)[C@@H](NC(=O)[C@@H]1CCCN1C(=O)[C@@H](NC(=O)[C@H](C)NC)C1CCCCC1)C(c1ccccc1)c1ccccc1)C(c1ccccc1)c1ccccc1)C1CCCCC1` (I: H-[NMeA][Chg]P[Dip] / II: H-[NMeA][Chg]P[Dip]; linker I:C-II:C via Hexamethylenediamine), the viability [3] was 121%, the viability [4] was 115% and the viability [5] was 85.6% (active). For the same molecule, the viability [6] was 93.2% (active), the viability [7] was 119% and the viability [8] was 106%. The viability [9] was 95.3% (active), the viability [10] was 94.9% (active) and the viability [11] was 129%. For the same molecule, the viability [12] was 111%, the viability [13] was 83.7% (active) and the viability [14] was 94.7% (active). For the same molecule, the viability [15] was 115%, the viability [16] was 108% and the viability [17] was 81.4% (active). For the same molecule, the viability [18] was 99.5% (active), the viability [19] was 110% and the viability [20] was 112%. For the same molecule, the viability [21] was 39.3% (active), the viability [22] was 85.3% (active) and the viability [23] was 114%. The viability [24] was 116%, the viability [25] was 19.6% (active) and the viability [26] was 54.1% (active). The viability [27] was 96.9% (active), the viability [28] was 105% and the viability [29] was 13.6% (active). The viability [30] was 21.5% (active), the viability [31] was 89.4% (active) and the viability [32] was 120%. The viability [1] was 0.911% (active) and the viability [2] was 7.49% (active).
For `COc1cccc2c1C(=O)c1c(O)c3c(c(O)c1C2=O)C[C@@](O)(C(C)=O)C[C@H]3O[C@H]1C[C@H](N)[C@H](O)[C@H](C)O1`, the viability [3] was 118%, the viability [4] was 110% and the viability [5] was 110%. For the same molecule, the viability [6] was 105%, the viability [7] was 123% and the viability [8] was 101%. For the same molecule, the viability [9] was 99.8% (active), the viability [10] was 101% and the viability [11] was 125%. The viability [12] was 152%, the viability [13] was 99.2% (active) and the viability [14] was 94.6% (active). For the same molecule, the viability [15] was 198%, the viability [16] was 201% and the viability [17] was 84.2% (active). For the same molecule, the viability [18] was 43% (active), the viability [19] was 180% and the viability [20] was 105%. The viability [21] was 74.4% (active), the viability [22] was 26.5% (active) and the viability [23] was 101%. For the same molecule, the viability [24] was 5.28% (active), the viability [25] was 25.9% (active) and the viability [26] was 10.5% (active). For the same molecule, the viability [27] was 2.76% (active), the viability [28] was 1.21% (active) and the viability [29] was 15.7% (active). For the same molecule, the viability [30] was 5.33% (active), the viability [31] was 2.96% (active) and the viability [32] was 1.85% (active). The viability [1] was 4.23% (active) and the viability [2] was 3.15% (active).
